From PubChem BioAssay (NCI) come the findings set out here.

Holding throughout (test): NCI-60 one-dose screen, 48 h (100 = growth as untreated, 0 = no growth, -100 = all killed)
Common to all, as to conditions: 10 µM unless noted

Test [1] deals with T-47D breast.
For test [2], the system named is BT-549 breast.
The test system of test [3] is MDA-MB-435 melanoma.
The subject of test [4] is SW-620 colon.
For test [5], the system named is MCF7 breast.
For test [6], the system named is HCT-116 colon.
Test [7] has as its system HCC-2998 colon.
Test [8] deals with KM12 colon.

Compounds without any hit were thinned out: in the full panel of roughly 83,000, 20% have a hit.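 Compound tested at a single concentration for 48 hours in 96-well plates; a percent growth value below 10 was scored as active.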 A number with no mark means an inactive call. Activity calls are given as the source filed them.

Take `CC1=C[C@H]2c3c(c(O)c(O)c4oc5ccccc5c(=O)c34)[C@H](c3cc(O)c(O)c4oc5ccccc5c(=O)c34)[C@H]2C(C)(C)C1`: the growth was 9.72% (active) in test [1]; -15.3% (active) in test [2]; -36% (active) in test [3]; 11.9% in test [4]; 9.6% (active) in test [5]; -84.8% (active) in test [6]. Also, the growth in test [7] was 11.6%.
In the case of `COc1ccc(S(=O)(=O)N2CC3(COC3)C2)cc1NC(=O)c1[nH]c(C)c2c1CCCCC2=O`, the growth in test [1] was 37%; in test [2] it was 73.3%; in test [3], 45.5%; in test [4] it was 72.9%; in test [5] it was 21.9%; in test [6], 51.7%. For the same compound, in test [7], the growth is 58.7%.
On to `CN1CCN(Cc2ccc(NC(=O)c3cncc(C#Cc4cncn5ccnc45)c3)cc2C(F)(F)F)CC1`, for which the growth in test [1] was 98.9%; in test [2], 60.8%; in test [3], 36.2%; in test [4], 32.2%; in test [5], 55.9%; in test [6] it was 7.73% (active). In test [7], the growth is 47.6%.
In the case of `CN1CCN(c2nc(NCCCCNc3ccnc4cc(Cl)ccc34)c3ccccc3n2)CC1`, the growth is 96.1% in test [1]; 74.6% in test [2]; -10.5% (active) in test [3]; 41.2% in test [4]; 51.3% in test [5]; 53.1% in test [6]. In addition, the growth in test [7] was 57.4%; in test [8] it was 65.5%.
Consider `Cn1cc(-c2nonc2-c2c[nH]c3ccccc23)c2cccnc21`, for which the growth in test [1] is 27%; in test [2] it was 58.6%; in test [3], -22.6% (active); in test [4], 14.1%; in test [5], 19.4%; in test [6], 24.3%. For the same compound, the growth in test [7] was 69.9%; in test [8], 20.1%.
For `CSc1nc(-c2cccc(NC(=O)CCl)c2)c(C#N)c(=O)n1C`, the growth in test [1] is 34.5%; in test [2], 53.4%; in test [3] it was 54.5%; in test [4], 27.3%; in test [5], 20.6%; in test [6], 7.55% (active). Also, the growth in test [7] is 116%.
Regarding `CC(C)(CCCN=C(N)Nc1ccc(Cl)cc1)c1ccc(F)cc1`, the growth in test [1] was 53.9%; in test [2], 82.6%; in test [3], 63%; in test [4] it was 43.4%; in test [5], 52.9%; in test [6], 28.6%.
In the case of `COc1cc(C(=O)Oc2ccccc2OC(=O)c2cc(OC)c(OC)c(OC)c2)cc(OC)c1OC`, the growth in test [1] is 102%; in test [2] it was 94%; in test [3] it was 103%; in test [4], 109%; in test [5] it was 97.2%; in test [6], 104%. Moreover, in test [7], the growth is 101%.
As to `COc1cc(-c2nn(-c3ccc(C)cc3)cc2C(=O)O)ccc1O`, the growth was 89.5% in test [1]; 103% in test [2]; 87.3% in test [3]; 103% in test [4]; 93.4% in test [5]; 99.7% in test [6]. For the same compound, the growth in test [7] is 92.5%.
Consider `COc1ccc(C2C(C#N)=C(N)Oc3n[nH]c(-c4cccs4)c32)cc1I` (stereo not given), for which the growth in test [1] was 94.4%; in test [2] it was 92.1%; in test [3], 66.7%; in test [4], 83.8%; in test [5], 69.4%; in test [6] it was 91.9%. Further, in test [7], the growth is 95.9%.
In the case of `Cc1cc(C)nc(SC2=C(Nc3cccc(Cl)c3C)C(=O)N(Cc3ccccc3)C2=O)n1`, the growth is 37.1% [30 µM] in test [1]; 48.1% [30 µM] in test [2]; 42.1% [30 µM] in test [3]; 65.4% [30 µM] in test [4]; 30.7% [30 µM] in test [5]; 44.1% [30 µM] in test [6].
For the compound `COc1ccc(Nc2cc(C)nc(N3CCN(c4ccnc5cc(Cl)ccc45)CC3)n2)cc1`, the growth in test [1] is 7.42% (active); in test [2], 51.2%; in test [3], 2.27% (active); in test [4], 25.4%; in test [5], 9.32% (active); in test [6], 0.65% (active). The growth in test [7] is 41.2%.
Consider `CNC(=O)c1cc(Oc2ccc(NC(=O)Nc3ccc(Cl)c(OC(F)(F)F)c3)c(F)c2)ccn1`, for which the growth was -2.82% (active) in test [1]; 60.4% in test [2]; 19.4% in test [3]; 43.1% in test [4]; 17.1% in test [5]; 14% in test [6]. Further, the results for the growth in test [7] and in test [8] were 39% and 13.3%, respectively.
As for `CC(=O)Nc1ccc(-n2c(O)c(/C=N/NC(=O)Cc3ccccc3Nc3c(Cl)cccc3Cl)sc2=S)cc1`, the growth in test [1] was 80.6%; in test [2], 104%; in test [3], 109%; in test [4], 96.5%; in test [5] it was 92.3%; in test [6], 95.3%. The growth in test [7] is 106%.
For the compound `Cc1cc(N[C@@H]2CCC[C@H](Nc3ccnc4cc(Cl)ccc34)C2)nc(N2CCCCCC2)n1`, the growth is -41.8% (active) in test [1]; -87.9% (active) in test [2]; -91.7% (active) in test [3]; -76.5% (active) in test [4]; -63.1% (active) in test [5]; -88.6% (active) in test [6]. Moreover, the growth in test [7] is -83.7% (active).
For the compound `COc1cc2c(cc1-c1c(C)noc1C)ncc1nc(C3CCCC3)n([C@H](C)COC(F)F)c12`, the growth in test [1] was 29.7%; in test [2], 54.8%; in test [3], 32.4%; in test [4], 57.5%; in test [5], 19.9%; in test [6] it was 31%. Also, in test [7], the growth is 43.3%.
Turning to `COc1cc2c(cc1-c1c(C)noc1C)ncc1nc(-c3ccccn3)n([C@H](C)COC(F)F)c12`, the growth in test [1] is 35.2%; in test [2], 57.7%; in test [3] it was 46.4%; in test [4] it was 65.1%; in test [5], 19.7%; in test [6], 35.5%. Moreover, in test [7], the growth was 49%.
